Results taken from PubChem BioAssay (NCI).
About 83,000 compounds went through this panel and 20% of them were active in at least one assay; those are over-represented in the sample as a whole.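 Growth was measured after 48 h exposure to one concentration of compound in 96-well plates. Values under 10 count as active.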 Activity calls are given as the source filed them.

What follows are compounds tested on IGROV1 ovarian (assay: NCI-60 one-dose screen, 48 h (100 = growth as untreated, 0 = no growth, -100 = all killed)). Details: 10 µM.

Row | SMILES | growth
1 | C=C1CC[C@H](C(=C)C)[C@H]2C=C(C)C(=O)C3=C(C(=O)[C@@](C)(O)C3)[C@H]12 | -61.4% (active)
2 | COc1ccc(N(C)c2cc(C#N)nc3ccccc23)cc1N | 17.1% (inactive)
3 | COc1ccc(C(C)=C(c2ccc(OCCCN(C)C)cc2)c2ccc(OCCCN(C)C)cc2)cc1 | -91.1% (active)
4 | CC1(c2ccccc2)NC(=O)N(CC(=O)Nc2ccc(C(=O)/C=C/c3ccc(Cl)cc3)cc2)C1=O (centres undefined) | -19.8% (active)
5 | NC(=Nc1ccc(OCCCCCCCCn2ccnn2)cc1)c1ccccc1 | 28.9% (inactive)
6 | COC[C@@H](CC(C)C)N=C1N/C(=C\c2ccc3ncsc3c2)C(=O)N1C | 9.21% (active)
7 | O=C(CSc1ccc(-c2ccc(Cl)cc2)nn1)Nc1ccc(Cl)c(C(F)(F)F)c1 | 70.9% (inactive)
8 | Cc1ccc(NC(=O)NCn2c(=O)[nH]c3ccccc3c2=O)cc1 | 76.6% (inactive)
9 | Cc1cc(C)cc(Oc2cccc(-c3c(C)nnn3C3CCN(CCN(C)C)CC3)n2)c1 | 36.2% (inactive)
10 | CC(=O)NCC1=C(C)C=C2C(=O)[C@](C)(O)C3(CC3)C(C)=C21 | -39.3% (active)
11 | O=C(Nc1ccc(OCC(=O)c2ccccc2)cc1)Nc1ccc(Cl)c(C(F)(F)F)c1 | 28.9% (inactive)
12 | CCOC(=O)c1c(CSc2ccccc2)n(C)c2cc(CN(C)C)c(O)c(CN(C)C)c12 | 25.4% (inactive)
13 | Cc1ccc(-c2cc(-c3cc4ccccc4nc3Cl)[nH]c(=O)n2)cc1 | 28.6% (inactive)
14 | COc1ccc([C@H]2C(C(=O)c3ccc(Cl)cc3)C3(N[C@@H]2c2ccccc2)C(=O)Nc2ccc(Br)cc23)cc1 (some centres undefined) | 7.23% (active)
15 | O=C(CS(=O)(=O)c1oc(-c2ccc(Cl)cc2)nc1S(=O)(=O)c1ccc(Cl)cc1)N1CCOCC1 | 73.5% (inactive)
16 | COc1ccc(C=CC(=O)c2ccc(-n3c(C)nc4c(cnn4-c4ccccc4)c3=O)cc2)cc1 | 92.7% (inactive)
17 | O=C1Nc2ccc(Cl)cc2/C1=C/c1cccc(OCc2ccccc2)c1 | 36.7% (inactive)
18 | CN(C)c1ccc(/C=C/C(=O)c2ccc(NC(=O)CN3C(=O)NC(C)(c4ccccc4)C3=O)cc2)cc1 (centres undefined) | 86.7% (inactive)
19 | COc1cccc(C(N)=Nc2ccc(OCCCCCCn3cncn3)cc2)c1 | 31.4% (inactive)
20 | CN1CCN(Cc2ccc(C(=O)Nc3cccc(Nc4ccc5cc(O)ccc5n4)c3)cc2C(F)(F)F)CC1 | -37.8% (active)
21 | Nc1nnc(-c2c[nH]c3ccc(F)cc23)c(-c2c[nH]c3ncccc23)n1 | 33.5% (inactive)
22 | C/C(=C\CC/C=C(\C)CC/C=C(\C)CC[C@@H](O)C(C)(C)O)CC/C=C(\C)CC[C@@H](O)C(C)(C)O | 76.8% (inactive)
23 | Cc1ccc(-c2ccc(SCC(=O)Nc3ccc(Cl)c(C(F)(F)F)c3)nn2)cc1 | 30.1% (inactive)
24 | CN1CCN(c2ccc(Nc3nc(NCCCNC(=O)c4ccc(F)cc4)c4sccc4n3)cc2)CC1 | 77.8% (inactive)
25 | C#Cc1ccc(S(=O)(=O)Nc2cccc(-c3csc(NC(C)=O)n3)c2)cc1 | 49.5% (inactive)

What follows are compounds tested on OVCAR-3 ovarian in the same assay as above. Details: 10 µM.

Row | SMILES | growth
26 | CCOc1ccc(Nc2nc3ccccc3nc2Nc2ccc(OCC)cc2)cc1 | 22.5% (inactive)
27 | O=c1cc(-c2ccccc2)oc2cc(OCCCCNCc3ccccc3)cc(O)c12 | 64.3% (inactive)
28 | Cc1ccc(C(C)C)cc1NC(=O)c1ccccc1N(C)C | 103% (inactive)
29 | CCCCSc1nc(Nc2ccc(/C(C)=N/NC(N)=S)cc2)c(C#N)c(-c2ccc(F)cc2)n1 | 35.4% (inactive)
30 | O=C(c1ccc(Cl)cc1)C1[C@H](c2ccccc2Br)[C@@H](c2ccccc2)NC12C(=O)Nc1ccccc12 (some centres undefined) | 10.5% (inactive)
31 | CC(=O)c1ccc(NC(=O)NCn2c(=O)[nH]c3ccccc3c2=O)cc1 | 131% (inactive)
32 | [2H]C([2H])([2H])Oc1ccc2ncc(C#Cc3cncc(C(=O)Nc4ccc(CN5CCN(C)CC5)c(C(F)(F)F)c4)c3)n2n1 | -78.8% (active)
33 | O=C1Nc2cc(Cl)ccc2/C1=C/c1ccc(OCc2ccc(Br)cc2F)cc1 | -82.1% (active)
34 | C[C@H]1[C@H](C)CC[C@]2(COC(=O)CCC(=O)NCC#CCN3CCNCC3)CC[C@]3(C)C(=CC[C@@H]4[C@@]5(C)CCCNC(C)(C)[C@@H]5CC[C@]43C)[C@H]12 | 75.6% (inactive)
35 | COc1ccc2nc(Cl)c(-c3cc(-c4ccccc4)nc(N)n3)cc2c1 | 12.1% (inactive)
36 | COc1ccc(CN2[C@H](C(=O)NCCCCCCC(=O)NO)Cc3c([nH]c4ccccc34)[C@H]2C2CC2)cc1 | 3.23% (active)
37 | COc1ccc(N(C)c2cc(C#N)nc3ccccc23)cc1N | 7.72% (active)
38 | COc1ccc(C(C)=C(c2ccc(OCCCN(C)C)cc2)c2ccc(OCCCN(C)C)cc2)cc1 | -81.3% (active)
39 | CC1(c2ccccc2)NC(=O)N(CC(=O)Nc2ccc(C(=O)/C=C/c3ccc(Cl)cc3)cc2)C1=O (centres undefined) | -69.9% (active)
40 | NC(=Nc1ccc(OCCCCCCCCn2ccnn2)cc1)c1ccccc1 | 25.3% (inactive)
41 | COC[C@@H](CC(C)C)N=C1N/C(=C\c2ccc3ncsc3c2)C(=O)N1C | 3.27% (active)
42 | O=C(CSc1ccc(-c2ccc(Cl)cc2)nn1)Nc1ccc(Cl)c(C(F)(F)F)c1 | 69.3% (inactive)

Row | SMILES | growth
43 | Cc1ccc(NC(=O)NCn2c(=O)[nH]c3ccccc3c2=O)cc1 | 87.6% (inactive)
44 | Cc1cc(C)cc(Oc2cccc(-c3c(C)nnn3C3CCN(CCN(C)C)CC3)n2)c1 | 38% (inactive)
45 | CC(=O)NCC1=C(C)C=C2C(=O)[C@](C)(O)C3(CC3)C(C)=C21 | -19.9% (active)
46 | O=C(Nc1ccc(OCC(=O)c2ccccc2)cc1)Nc1ccc(Cl)c(C(F)(F)F)c1 | 23.8% (inactive)
47 | CCOC(=O)c1c(CSc2ccccc2)n(C)c2cc(CN(C)C)c(O)c(CN(C)C)c12 | 13.8% (inactive)
48 | Cc1ccc(-c2cc(-c3cc4ccccc4nc3Cl)[nH]c(=O)n2)cc1 | 8.33% (active)
49 | COc1ccc([C@H]2C(C(=O)c3ccc(Cl)cc3)C3(N[C@@H]2c2ccccc2)C(=O)Nc2ccc(Br)cc23)cc1 (some centres undefined) | -30.8% (active)
50 | O=C(CS(=O)(=O)c1oc(-c2ccc(Cl)cc2)nc1S(=O)(=O)c1ccc(Cl)cc1)N1CCOCC1 | 6.83% (active)
51 | COc1ccc(C=CC(=O)c2ccc(-n3c(C)nc4c(cnn4-c4ccccc4)c3=O)cc2)cc1 | 61% (inactive)
52 | O=C1Nc2ccc(Cl)cc2/C1=C/c1cccc(OCc2ccccc2)c1 | 8.28% (active)
53 | CN(C)c1ccc(/C=C/C(=O)c2ccc(NC(=O)CN3C(=O)NC(C)(c4ccccc4)C3=O)cc2)cc1 (centres undefined) | 61.7% (inactive)
54 | COc1cccc(C(N)=Nc2ccc(OCCCCCCn3cncn3)cc2)c1 | 16.2% (inactive)
55 | CN1CCN(Cc2ccc(C(=O)Nc3cccc(Nc4ccc5cc(O)ccc5n4)c3)cc2C(F)(F)F)CC1 | -58.9% (active)
56 | C/C(=C\CC/C=C(\C)CC/C=C(\C)CC[C@@H](O)C(C)(C)O)CC/C=C(\C)CC[C@@H](O)C(C)(C)O | 42.6% (inactive)
57 | Cc1ccc(-c2ccc(SCC(=O)Nc3ccc(Cl)c(C(F)(F)F)c3)nn2)cc1 | 2.46% (active)
58 | CN1CCN(c2ccc(Nc3nc(NCCCNC(=O)c4ccc(F)cc4)c4sccc4n3)cc2)CC1 | 61.6% (inactive)
59 | C#Cc1ccc(S(=O)(=O)Nc2cccc(-c3csc(NC(C)=O)n3)c2)cc1 | 82.7% (inactive)
